Results as given in PubChem BioAssay.
Values without a mark were called inactive. Some of the results follow. Calls of active or inactive are those of the source. Rule as the data show it, unless noted: active = inhibition above about 25%; inactive = the rest.

Experiments:
[1] = target: Platelet-activating factor acetylhydrolase IB subunit alpha1 (Homo sapiens) (UniProt Q15102); experiment: inhibition of PAF acetylhydrolase 1B subunit 3 – biochemical, fluorescence polarization, human, confirmation (AID 493032;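 active = average inhibition over triplicate runs above the hit cutoff set in the earlier primary screen, cut at about 25% in these data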;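 also: 0% = enzyme with DMSO and 100% = wells lacking PAFAH1B3 protein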); conditions: recombinant PAFAH1B3, FP-Rh activity-based probe, at 3.39 µM, stronger effect = higher value
Platelet-activating factor acetylhydrolase IB subunit alpha1 (Homo sapiens), sequence (Q15102 whole entry, looked up): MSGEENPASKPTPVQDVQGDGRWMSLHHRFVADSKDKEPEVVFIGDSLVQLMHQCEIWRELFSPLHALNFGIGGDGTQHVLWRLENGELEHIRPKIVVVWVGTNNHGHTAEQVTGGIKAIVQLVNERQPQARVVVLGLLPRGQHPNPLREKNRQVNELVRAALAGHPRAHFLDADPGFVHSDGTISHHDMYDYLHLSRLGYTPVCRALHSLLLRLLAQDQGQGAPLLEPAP

[2] = reduced OD of T4-infected AddAB+ E. coli – absorbance, E. coli V3065, T4 phage, triplicate, AddAB inhibitor project, confirmation (AID 488942;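 active = mean inhibition above a set limit taken from the earlier primary screen, cut at about 13% in these data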;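 also: higher means less bacterial growth since AddAB block lets phage replicate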); conditions: E. coli V3065 expressing H. pylori AddAB, at 11.9 µM, stronger effect = higher value, T4 phage with gene 2 nonsense mutations
[3] = reduced OD of phage-infected RecBCD+ V66 E. coli – absorbance, mutant T4 phage, counter-screen for AddAB inhibitor project (AID 488955;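 active = mean inhibition above the mean of solvent-only control wells plus 3 SD, cut at about 4% in these data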;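 also: optical density read after an 18 h incubation at 37 °C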); conditions: OD growth, at 11.9 µM, stronger effect = higher value
[4] = bacterial growth inhibitors – absorbance, counter-screen for AddAB inhibitor project, confirmation (AID 488956); conditions: bacterial viability, absorbance (AddAB counterscreen); at 11.9 µM; stronger effect = higher value
[5] = reduced OD of V66 E. coli with T4 gene 2 phage – absorbance, RecBCD inhibitor project, confirmation (AID 651982;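 active = mean inhibition over triplicates exceeding the hit threshold derived in the original primary screen, cut at about 11% in these data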); conditions: E. coli V66 + T4 2- phage, growth OD; at 11.9 µM; stronger effect = higher value
[6] = bacterial growth inhibition – absorbance, high throughput, counter-screen for RecBCD inhibitor project (AID 651983; in the data active = inhibition above about 20%;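 also: E. coli strain V66 grown with compound alone and no phage infection; 0% = bacteria with DMSO vehicle only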); conditions: E. coli viability, absorbance (OD) growth; at 11.9 µM; stronger effect = higher value
[7] = reduced optical density, T4-challenged addAB+ bacteria – absorbance, E. coli V3065, T4 phage, counter-screen for RecBCD inhibitor project, confirmation (AID 651984;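 active = mean inhibition above the solvent-only control wells' mean plus 3 SD, cut at about 22% in these data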;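 also: higher means less bacterial growth from phage killing when AddAB is blocked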); conditions: E. coli expressing H. pylori AddAB + T4 phage, OD growth; at 11.9 µM; stronger effect = higher value; gene 2 mutant T4, recBCD-deleted host
[8] = target: Serine protease HTRA1 (Homo sapiens) (UniProt Q92743); experiment: confirming inhibition of human HTRA1 – biochemical, fluorescence polarization, confirmation (AID 540248;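 active = mean inhibition over three repeats above a set limit taken from the earlier primary screen, cut at about 37% in these data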;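 also: 0% = HTRA1 with DMSO and 100% = wells lacking HTRA1; inhibitors block probe binding so polarization drops and inhibition rises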); conditions: recombinant HTRA1, FP-rhodamine activity-based probe, at 5.96 µM, stronger effect = higher value
[9] = target: Nuclear receptor coactivator 3 (Homo sapiens) (UniProt Q9Y6Q9); experiment: NCOA3 GAL4-fusion reporter inhibition – cell-based, luminescence, quadruplicate, confirmation (AID 588792;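 active = mean inhibition over 43.08%, the solvent-only control mean plus 3 SD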;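 also: 0% = DMSO treated cells and 100% = gossypol at 36 µM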); conditions: HEK293 GAL4-SRC3 luciferase reporter, at 3.6 µM, stronger effect = higher value
Nuclear receptor coactivator 3 (Homo sapiens), sequence (Q9Y6Q9 whole entry, looked up, the tested form may be a part): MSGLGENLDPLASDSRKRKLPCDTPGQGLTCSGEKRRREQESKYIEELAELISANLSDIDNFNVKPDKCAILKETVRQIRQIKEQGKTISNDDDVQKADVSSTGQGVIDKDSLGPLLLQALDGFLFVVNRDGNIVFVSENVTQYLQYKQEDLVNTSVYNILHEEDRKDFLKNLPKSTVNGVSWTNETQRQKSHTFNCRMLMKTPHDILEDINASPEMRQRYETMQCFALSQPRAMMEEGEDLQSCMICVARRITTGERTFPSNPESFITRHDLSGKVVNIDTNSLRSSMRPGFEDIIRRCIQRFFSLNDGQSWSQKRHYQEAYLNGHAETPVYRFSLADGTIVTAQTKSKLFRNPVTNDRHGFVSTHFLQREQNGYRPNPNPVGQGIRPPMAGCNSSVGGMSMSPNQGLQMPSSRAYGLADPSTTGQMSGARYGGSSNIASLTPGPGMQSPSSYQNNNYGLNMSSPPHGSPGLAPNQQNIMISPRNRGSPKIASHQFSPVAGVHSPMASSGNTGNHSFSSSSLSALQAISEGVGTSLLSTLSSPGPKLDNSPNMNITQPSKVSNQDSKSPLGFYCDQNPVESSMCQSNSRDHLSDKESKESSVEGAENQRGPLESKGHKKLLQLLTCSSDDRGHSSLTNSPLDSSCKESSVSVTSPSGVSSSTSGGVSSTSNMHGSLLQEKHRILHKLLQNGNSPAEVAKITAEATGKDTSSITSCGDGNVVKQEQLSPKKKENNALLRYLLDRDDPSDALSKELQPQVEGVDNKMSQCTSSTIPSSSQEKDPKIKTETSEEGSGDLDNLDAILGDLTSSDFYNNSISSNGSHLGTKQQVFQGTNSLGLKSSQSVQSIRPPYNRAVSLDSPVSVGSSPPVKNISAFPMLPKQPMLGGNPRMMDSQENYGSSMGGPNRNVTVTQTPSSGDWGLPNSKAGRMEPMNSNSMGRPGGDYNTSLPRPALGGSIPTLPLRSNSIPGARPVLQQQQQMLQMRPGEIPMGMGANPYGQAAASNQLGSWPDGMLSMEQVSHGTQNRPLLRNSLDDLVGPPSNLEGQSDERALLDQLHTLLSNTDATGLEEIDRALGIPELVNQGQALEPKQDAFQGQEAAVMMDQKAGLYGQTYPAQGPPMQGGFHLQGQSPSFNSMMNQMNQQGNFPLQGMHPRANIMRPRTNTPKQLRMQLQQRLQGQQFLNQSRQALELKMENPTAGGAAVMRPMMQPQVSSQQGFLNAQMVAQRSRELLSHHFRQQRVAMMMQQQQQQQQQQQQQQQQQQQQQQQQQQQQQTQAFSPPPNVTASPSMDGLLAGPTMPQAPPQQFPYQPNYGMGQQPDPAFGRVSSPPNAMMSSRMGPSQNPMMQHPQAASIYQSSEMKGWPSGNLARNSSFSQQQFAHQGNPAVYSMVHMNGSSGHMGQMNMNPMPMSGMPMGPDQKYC

[10] = system: transactivating tegument protein VP16 (Human herpesvirus 1), Gal4-VP16 luciferase reporter; experiment: repression of VP16-driven luciferase reporter – cell-based, luminescence, high throughput, counter-screen for SRC3 inhibitor project (AID 588794; in the data active = inhibition above about 30%); conditions: mammalian cells, at 3.6 µM, stronger effect = higher value
[11] = target: Nuclear receptor coactivator 1 (Homo sapiens) (UniProt Q15788); experiment: NCOA1 GAL4-fusion reporter inhibition – cell-based, luminescence, quadruplicate, confirmation (AID 588820;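 active = mean inhibition above 46.68%, the untreated control wells mean plus 3 SD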;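 also: 0% = DMSO wells and 100% = gossypol 36 µM treated wells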); conditions: HEK293 GAL4-SRC1 luciferase reporter, at 3.6 µM, stronger effect = higher value
Nuclear receptor coactivator 1 (Homo sapiens), sequence (Q15788 whole entry, looked up, the tested form may be a part): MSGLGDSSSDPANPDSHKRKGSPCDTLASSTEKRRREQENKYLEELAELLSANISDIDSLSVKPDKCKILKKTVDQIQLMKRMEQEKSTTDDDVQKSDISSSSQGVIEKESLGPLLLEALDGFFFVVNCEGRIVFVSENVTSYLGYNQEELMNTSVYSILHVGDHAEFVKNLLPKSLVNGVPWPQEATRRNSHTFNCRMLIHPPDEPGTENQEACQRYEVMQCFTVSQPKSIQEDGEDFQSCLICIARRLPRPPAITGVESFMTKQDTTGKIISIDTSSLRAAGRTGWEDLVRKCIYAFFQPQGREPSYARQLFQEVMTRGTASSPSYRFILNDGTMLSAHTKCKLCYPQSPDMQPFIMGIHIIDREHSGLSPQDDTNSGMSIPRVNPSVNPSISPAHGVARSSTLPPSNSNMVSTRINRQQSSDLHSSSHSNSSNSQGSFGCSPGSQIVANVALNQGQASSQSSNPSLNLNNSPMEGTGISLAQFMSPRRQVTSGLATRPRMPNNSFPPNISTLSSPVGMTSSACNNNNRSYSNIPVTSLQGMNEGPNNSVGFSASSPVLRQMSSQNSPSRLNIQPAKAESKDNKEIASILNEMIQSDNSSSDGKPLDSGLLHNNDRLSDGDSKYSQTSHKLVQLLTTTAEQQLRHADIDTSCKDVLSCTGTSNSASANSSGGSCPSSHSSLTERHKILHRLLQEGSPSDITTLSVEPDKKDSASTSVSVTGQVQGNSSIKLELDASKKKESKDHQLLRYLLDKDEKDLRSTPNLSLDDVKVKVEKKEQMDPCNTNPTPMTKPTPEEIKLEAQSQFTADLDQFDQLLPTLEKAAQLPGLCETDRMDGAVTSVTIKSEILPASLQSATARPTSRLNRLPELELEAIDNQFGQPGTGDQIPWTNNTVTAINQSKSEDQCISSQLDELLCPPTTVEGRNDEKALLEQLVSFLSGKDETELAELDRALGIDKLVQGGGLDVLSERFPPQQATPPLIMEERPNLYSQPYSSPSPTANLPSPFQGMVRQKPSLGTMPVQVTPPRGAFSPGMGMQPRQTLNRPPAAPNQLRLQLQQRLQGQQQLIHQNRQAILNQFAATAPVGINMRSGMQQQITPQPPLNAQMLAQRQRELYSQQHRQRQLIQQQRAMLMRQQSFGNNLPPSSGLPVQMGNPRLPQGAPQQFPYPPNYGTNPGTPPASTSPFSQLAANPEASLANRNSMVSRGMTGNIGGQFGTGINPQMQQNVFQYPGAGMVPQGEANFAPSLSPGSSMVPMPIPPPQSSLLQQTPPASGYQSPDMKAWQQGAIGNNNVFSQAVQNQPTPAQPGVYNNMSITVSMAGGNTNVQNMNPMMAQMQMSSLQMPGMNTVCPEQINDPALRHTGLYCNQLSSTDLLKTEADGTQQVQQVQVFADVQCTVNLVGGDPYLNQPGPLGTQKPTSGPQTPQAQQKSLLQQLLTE

[12] = repression of VP16-driven luciferase reporter – cell-based, luminescence, high throughput, counter-screen for SRC1 inhibitor project (AID 588824); conditions: cell-based VP16 transactivation luciferase luminescence; at 3.6 µM; stronger effect = higher value

Question: With `Cc1ccc(C)c(NC(=O)NNC(=O)c2ccc3ccccc3c2O)c1` as the molecule, how does the inhibition [1] read?
Answer: 40.5% (active)

Question: With `COc1ccc(C2=Nn3c(nnc3-c3ccccc3OC)SC2)cc1OC1CCCC1` as the molecule, how does the inhibition [1] read?
Answer: 35.2% (active)

Question: Which results are given for `CC1=C(C(=O)OCc2ccccc2)C(c2ccco2)n2ncnc2N1` (stereo unspecified)?
Answer: inhibition [2]: 0.55%; inhibition [3]: 0.26%; inhibition [4]: -3.83%

Question: For `CC1CCCN(C(=O)c2ccc3c(c2)C(=O)N(CCC2=CCCCC2)C3=O)C1` (stereo unspecified), which inhibition [2] is on record?
Answer: -4.68%

Question: What about the inhibition [3] of the same molecule?
Answer: -0.96%

Question: And the inhibition [4]?
Answer: -2.15%

Question: Which results are given for `Cc1ccc(C(=O)/C=C/Nc2ccc(S(=O)(=O)Nc3onc(C)c3C)cc2)cc1`?
Answer: inhibition [2]: 2.14%; inhibition [3]: 3.94%; inhibition [4]: 2.93%

Question: Which inhibition [2] does the source give for `Cc1cn(C2C=CC(CO)O2)c(=O)[nH]c1=O` (stereo unspecified) here?
Answer: 83.8% (active)

Question: What about the inhibition [3] of the same molecule?
Answer: 6.53% (active)

Question: What about the inhibition [4] of the same molecule?
Answer: 42.2% (active)

Question: And the inhibition [5]?
Answer: 14.1% (active)

Question: What about the inhibition [6] of the same molecule?
Answer: 8.16%

Question: And the inhibition [7]?
Answer: 54.6% (active)

Question: With `Cc1cc(-c2csc(N)n2)c(C)n1-c1ccccc1` as the molecule, how does the inhibition [8] read?
Answer: 28.5%

Question: With `CCN1CCN(C(c2cccnc2)c2cc(Cl)c3cccnc3c2O)CC1` (stereo unspecified) as the molecule, how does the inhibition [8] read?
Answer: 67.8% (active)

Question: With `CC(=O)N(O)CCCCCNC(=O)CCC(=O)N(O)CCCCCNC(=O)CCC(=O)N(O)CCCCCNC(=O)CCC(=O)O` as the molecule, how does the inhibition [2] read?
Answer: 13.8% (active)

Question: And the inhibition [3]?
Answer: 14.4% (active)

Question: And the inhibition [4]?
Answer: 2.8%

Question: What about the inhibition [5] of the same molecule?
Answer: 7.53%

Question: What about the inhibition [6] of the same molecule?
Answer: 11.4%

Question: And the inhibition [7]?
Answer: 12.5%

Question: With `CCN(CC)c1ccc(/C=N/Nc2nc(C)cc(C)n2)c(O)c1` as the molecule, how does the inhibition [8] read?
Answer: 61.8% (active)

Question: Which inhibition [8] does the source give for `O=C(CN1CCN(S(=O)(=O)c2cc(Cl)ccc2Cl)CC1)c1ccc(O)c(O)c1` here?
Answer: 45.3% (active)

Question: Which inhibition [8] does the source give for `COc1cccc2sc(NNC(=O)c3nc4ccccc4s3)nc12` here?
Answer: 130% (active)

Question: For `COc1cccc(Cn2cc(/C=N/NC(=O)c3cc(O)cc(O)c3)c3ccccc32)c1`, which inhibition [1] is on record?
Answer: 17.6%

Question: For `COc1ccc(C(=O)COC(=O)c2ccc([N+](=O)[O-])s2)cc1OC`, which inhibition [1] is on record?
Answer: 13.3%

Question: With `Cc1cccc(NC(=O)Cn2cc(C(=O)c3ccco3)c3ccccc32)c1` as the molecule, how does the inhibition [2] read?
Answer: 14.9% (active)

Question: And the inhibition [3]?
Answer: 10.9% (active)

Question: What about the inhibition [4] of the same molecule?
Answer: 11.8%

Question: What about the inhibition [5] of the same molecule?
Answer: 6.82%

Question: And the inhibition [6]?
Answer: 11.3%

Question: And the inhibition [7]?
Answer: 7.23%

Question: Which inhibition [2] does the source give for `Nc1nonc1-n1nnc(C(=O)N/N=C/c2cc(Br)ccc2O)c1CSC1=NCCS1` here?
Answer: 14.2% (active)

Question: And the inhibition [3]?
Answer: 16% (active)

Question: And the inhibition [4]?
Answer: 9.73%

Question: And the inhibition [9]?
Answer: 42.7%

Question: And the inhibition [10]?
Answer: 34.5% (active)

Question: What about the inhibition [11] of the same molecule?
Answer: 41%

Question: What about the inhibition [12] of the same molecule?
Answer: 33.4% (active)

Question: What about the inhibition [5] of the same molecule?
Answer: 6.91%

Question: And the inhibition [6]?
Answer: 9.92%

Question: And the inhibition [7]?
Answer: 10.8%
